Results: PubChem BioAssay AID1159580 (chemical genetic matrix, 2015)
Among all 5,500 compounds or so, about 2,000 (36%) were called active. Not shown: some 18% with an inconclusive outcome. This is one part of the list. Values without a mark were called inactive. Rule as the data show it: active = normalized growth mostly below about 0.91 (no sharp cut-off); inconclusive = no clear call, values can overlap the other calls; inactive = mostly above about 0.92.

Assay: chemical genetic growth profiling, strain panel (AID 1159580);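 also: tested at 20 µM; growth read once vehicle control cultures reached saturation at 30 °C; 1 = growth at the plate median or of vehicle wells; lower values mean less growth of the strain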
Settings: S. cerevisiae deletion strains, growth OD
[1] = locus YHR030C, strain SLT2, stronger effect = lower value
[2] = locus YHR079C, strain IRE1, stronger effect = lower value
[3] = locus YJL095W, strain BCK1, stronger effect = lower value
[4] = locus YJR066W, strain TOR1, stronger effect = lower value
[5] = locus YLR113W, strain HOG1, stronger effect = lower value
[6] = locus YNL183C, strain NPR1, stronger effect = lower value
[7] = locus YOR231W, strain MKK1, stronger effect = lower value
[8] = locus YPL256C, strain CLN2, stronger effect = lower value

Which results are given for CCc1oc2ccccc2c1C(=O)c1cc(Br)c(O)c(Br)c1?
normalized growth [1]: 0.0985 (active); normalized growth [2]: 0.111 (active); normalized growth [3]: 0.101 (active); normalized growth [4]: 0.00147 (active); normalized growth [5]: 0.124 (active); normalized growth [6]: 0.06 (active); normalized growth [7]: 0.105 (active); normalized growth [8]: 0.13 (active)

With O=C(O)c1ccccc1-c1c2cc(I)c(=O)c(I)c-2oc2c(I)c(O)c(I)cc12 as the compound, how does the normalized growth [1] read?
Its normalized growth is 0.991.

What about the normalized growth [2] of the same compound?
The normalized growth was 1.

And the normalized growth [3]?
The normalized growth was 0.992.

And the normalized growth [4]?
The normalized growth was 0.903.

And the normalized growth [5]?
The normalized growth was 0.942.

What about the normalized growth [6] of the same compound?
The normalized growth was 0.93.

What about the normalized growth [7] of the same compound?
Its normalized growth is 1.02.

And the normalized growth [8]?
Its normalized growth is 1.01.
